Reference: PubChem BioAssay (NCATS)
Results filed as inconclusive are left out. Activity calls are given as the source filed them. Calls follow the shape of the dose curve; as a rule, active = well fitted curve in the direction sought with a large enough effect; inconclusive = small, poorly fitted or top-dose-only effect, or another doubt; inactive = no such curve, though single readings can be large; an effect the other way counts as inactive or inconclusive.

Assays:
[1] = qHTS of pediatric cancer cell lines to identify multiple opportunities for drug repurposing: Primary screen for SK-N-MC cells (AID 1347093); also: potency is read from the fitted curve at half-maximal effect
In short: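 Metabolically active cells were quantified by ATP-dependent luminescence (CellTiter-Glo, 15 min at room temperature) following 48 h treatment. Cells had been plated at 500-1,000 per well and settled for 5 h beforehand.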

[2] = qHTS of pediatric cancer cell lines to identify multiple opportunities for drug repurposing: Primary screen for BT-37 cells (AID 1347094); also: potency is read from the fitted curve at half-maximal effect
In short: (§1)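 CRCs from 8- or 11-point titrations (lowest final 0.59 nM NPC, 0.78 nM MIPE). Cell viability: CellTiter-Glo after 48 h incubation, 15 min room-temperature development, luminescence imaging.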

[3] = qHTS of pediatric cancer cell lines to identify multiple opportunities for drug repurposing: Primary screen for NB-EBc1 cells (AID 1347095)
In short: as §1

[4] = qHTS of pediatric cancer cell lines to identify multiple opportunities for drug repurposing: Primary screen for U-2 OS cells (AID 1347096); also: nearly all actives have a fitted effect of over 50% in size
In short: (§2)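 Cells (500-1,000/well) in growth media were settled 5 h at 37 degrees C, then given compounds for 48 h. Viability was read as CellTiter-Glo luminescence. Primary runs used MIPE at 11 points (0.78 nM-46 µM) and NPC at 8 points (0.59 nM-46 µM); follow-ups used 11 points.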

[5] = qHTS of pediatric cancer cell lines to identify multiple opportunities for drug repurposing: Primary screen for SK-N-SH cells (AID 1347098);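 also: DMSO served as neutral control and bortezomib at 2.3 µM as positive control; nearly all actives have a fitted effect of over 65% in size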
In short: (§3)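 Cells (500-1,000/well) rested 5 h, then received compounds for 48 h; metabolically active cells were measured by CellTiter-Glo luminescence. Final concentrations spanned up to 46 µM (MIPE, 11-point) or 0.59 nM-46 µM (NPC, 8-point) in primary screens, 11-point in follow-ups.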

[6] = qHTS of pediatric cancer cell lines to identify multiple opportunities for drug repurposing: Primary screen for NB1643 cells (AID 1347099); also: nearly all actives have a fitted effect of over 50% in size
In short: as §1

[7] = qHTS of pediatric cancer cell lines to identify multiple opportunities for drug repurposing: Primary screen for LAN-5 cells (AID 1347100)
In short: as §2

[8] = qHTS of pediatric cancer cell lines to identify multiple opportunities for drug repurposing: Primary screen for BT-12 cells (AID 1347101); also: nearly all actives have a fitted effect of over 25% in size
In short: as §3

[9] = qHTS of pediatric cancer cell lines to identify multiple opportunities for drug repurposing: Primary screen for Rh18 cells (AID 1347102); also: nearly all actives have a fitted effect of over 65% in size
In short: as §2

[10] = qHTS of pediatric cancer cell lines to identify multiple opportunities for drug repurposing: Primary screen for Saos-2 cells (AID 1347097); also: nearly all actives have a fitted effect of over 40% in size
In short: as §1

Measured: Potency

CC(=O)O[C@H]1CC[C@@]2(C)C(=CC[C@@H]3[C@@H]2CC[C@]2(C)C(C(C)=O)=CC[C@@H]32)C1
not listed: [10]
inactive: all other assays above

C[C@@H]1CCC[C@H](C)N1CCCC(O)(c1ccccc1)c1ccccn1 (some centres undefined)
not listed: [10]
inactive: all other assays above

Cc1sccc1Br
not listed: [10]
inactive: all other assays above

CCCCCC[C@@H](CCC)C(=O)O
not listed: [10]
inactive: all other assays above

CCN(CC)CC(=O)Nc1c(C)cccc1C(=O)OC
not listed: [10]
inactive: all other assays above

NS(=O)(=O)c1ccc(N2CCCCS2(=O)=O)cc1
not listed: [7] | [10]
inactive: all other assays above

CCC(=O)Oc1ccc2c(c1)CC[C@@H]1[C@@H]2CC[C@@]2(C)[C@H]1C[C@@H](OC(=O)CC)[C@@H]2OC(=O)CC
not listed: [10]
inactive: all other assays above

Cc1cccc(OCC(O)CNC(C)(C)C)c1C (centres undefined)
not listed: [10]
inactive: all other assays above

CC1(C)O[C@@H]2C[C@H]3[C@@H]4C[C@H](F)C5=CC(=O)C=C[C@]5(C)[C@@]4(F)[C@@H](O)C[C@]3(C)[C@]2(C(=O)CO)O1
not listed: [6] | [10]
inactive: all other assays above

CN1C(=O)c2ccccc2C1=O
not listed: [10]
inactive: all other assays above

CCN(CC)CC(=O)Oc1ccc(NC(C)=O)cc1
not listed: [8] | [10]
inactive: all other assays above

O=C(c1ccco1)N1CCNCC1
not listed: [10]
inactive: all other assays above

C/C(=C(/OCCOc1ccc(Cl)cc1)c1ccc(Cl)cc1Cl)n1ccnc1
active: [1] 21.1 µM
not listed: [5] | [6] | [8]
inactive: all other assays above

CO/N=C(/C(=O)N[C@@H]1C(=O)N2C(C(=O)O)=C(Cn3nnc(C)n3)CS[C@H]12)c1csc(N)n1
not listed: [7] | [10]
inactive: all other assays above

Nc1ncnc2nc[nH]c12
not listed: [6] | [10]
inactive: all other assays above

CN(C)CCCOC1(Cc2ccccc2)CCCCCC1
not listed: [10]
inactive: all other assays above

CCOC(=O)CN1CCCC1=O
not listed: [7] | [10]
inactive: all other assays above

CC(CC(C#N)(c1ccccc1)C(C)C)N(C)C (centres undefined)
not listed: [10]
inactive: all other assays above

COc1cc(/C=C/C(N)=O)cc(OC)c1OC
active: [2] 0.001 µM
not listed: [6] | [10]
inactive: all other assays above

CCCC(=O)O[C@]1(C(=O)CC)CC[C@H]2[C@@H]3CCC4=CC(=O)CC[C@]4(C)[C@H]3[C@@H](O)C[C@@]21C
active: [1] 33.5 µM
not listed: [10]
inactive: all other assays above

C[C@@]12CCC[C@H]1[C@@H]1CC[C@H]3C[C@@H](O)CC[C@]3(C)[C@H]1CC2
not listed: [8] | [10]
inactive: all other assays above

C[C@H]1C[C@H](O)c2ccsc2S1(=O)=O
not listed: [10]
inactive: all other assays above

CO/N=C(\C(=O)O)c1csc(NC(=O)CCl)n1
not listed: [10]
inactive: all other assays above

CCc1cc(S(=O)(=O)O)c2cc(C(C)C)cccc1-2
not listed: [10]
inactive: all other assays above

CCn1ccc(NS(=O)(=O)c2ccc(N)cc2)nc1=O
not listed: [8] | [10]
inactive: all other assays above
